# Screens as filed in PubChem BioAssay.
# Abeta yeast res – qHTS for compounds that reverse cellular toxicity of Amyloid beta (A-beta) peptide in yeast: Primary Screen; AID 1347071, 2019; 0.063% of 410,000 active; Potency, µM (top dose mostly 46.1 µM), hits mostly activators; yeast expressing A-beta42, growth rescue, OD600, 48 h; response scale: 0% DMSO, 100% iron-clioquinol control; further: nearly all actives have a fitted effect of over 55% in size
#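 Yeast growth medium received pinned compounds, then yeast cells expressing toxic A-beta were added; plates incubated at 30 C for 48 hr. Growth read as absorbance at 600 nm, normalized to DMSO and equimolar FeCl3 plus clioquinol controls.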
# aSyn yeast inh – qHTS of alpha-syn Inhibitors. Yeast expressing alpha-synuclein, growth rescue, BacTiter-Glo, 24 h. Potency, µM (series often up to 46.1 µM), for inactives: at the highest dose growth rescue (activation), actives largely listed as activators. 0.14% of 370,000 active. AID 652106, 2013; further: % of control where 0% means no effect; nearly all actives have a fitted effect of over 65% in size
#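 Screening used galactose-induced yeast with toxic alpha-synuclein levels, exposed to compound for 24 hr at 30 deg C. Cell growth, read with BacTiter-Glo luminescence, gave the measured signal.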
# TDP43 rescue – qHTS of TDP-43 Inhibitors; TDP-43 expressing yeast growth rescue, BacTiter-Glo, 24 h; Potency, µM (series often up to 46.1 µM), without a hit: at the top dose growth rescue (activation), actives largely listed as activators; 1.8% of 410,000 active; further: % of control where 0% means no effect; nearly all actives have a fitted effect of over 50% in size
#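 Cell-based yeast growth screen: TDP-43 expression induced in galactose, inoculum OD600=0.02 after raffinose pregrowth to mid-log. Read-out BacTiter-Glo luminescence at 24 hr, 30 deg C; inhibition of toxicity seen as signal increase.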
# FUS suppressor – qHTS for Suppressors of FUS Proteinopathy: Primary screen using FUS-linked yeast assay. S. cerevisiae FUS-expressing, growth rescue, OD600, 24 h. Potency, µM (highest dose often 76.6 µM), actives largely listed as activators. AID 1347120, 2019. 0.24% of 390,000 active;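 further: plate controls were DMSO vehicle for no effect and reference control for full effect; nearly all actives have a fitted effect of over 55% in size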
#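 S. cerevisiae expressing FUS from galactose induction served as the toxicity model. Growth after 24hr at 30C, read as absorbance at 600 nm, indicates suppression of toxicity; compounds dosed at several concentrations.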
# * marks the source's active call; other numbers are inactive results; i = inactive; ? = inconclusive; nt = not tested or not shown; [ ] = remark or other dose. The list is not random: actives were taken first. Their share in the collection is about 2.1%. The call rests on the fitted dose curve; in most records, active means well fitted curve in the direction sought with a large enough effect; inconclusive means small, poorly fitted or top-dose-only effect, or another doubt; inactive means no such curve, though single readings can be large; an effect the other way counts as inactive or inconclusive. Potency means the concentration at half of the fitted maximal effect.
SMILES,Abeta yeast res,aSyn yeast inh,TDP43 rescue,FUS suppressor
O=C(/C=C/c1ccc(Cl)c(Cl)c1)n1cccn1,i,25%,?,i
O=C(NN=C1c2ccccc2-c2ccccc21)c1ccccc1,i,-4%,17%,i
O=C(Nc1ccc(N=Nc2ccccc2)c(NC(=O)C2CCCO2)c1)C1CCCO1 (stereo unspecified),i,-1%,14µM*,?
CC(C)(C)c1ccc(S(=O)(=O)NC(=O)C2(C)CCN2C(=O)C2(c3ccccc3)CC2)cc1 (stereo unspecified),i,7%,18µM*,i
Oc1ccc(-c2nc3ccccc3s2)cc1,i,-17%,35µM*,i
O=C(NCc1ccc(C(F)(F)F)cc1)c1cccc2c(-c3cccnc3)coc12,i,12%,13µM*,i
N=P(N1CCOCC1)(N1CCOCC1)C12CC3CC(CC(C3)C1)C2,i,-7%,-5%,i
COc1cc(-c2ccno2)ccc1S(=O)(=O)N1CCN(c2ccccc2)CC1,i,nt,11µM*,i
CCOCc1nnc(NC(=O)c2cc(Cl)ccc2OC)s1,i,11%,13µM*,i
Cc1ccc(NC(=S)NC(=O)C2CCCC2)c(Br)c1,?,1%[1.84 µM],14µM*,i
Cc1cc2c(cc1C)-c1nnnn1C(N1CCCC1)C(=O)N2 (stereo unspecified),i,-7%,24%,i
COc1ccc(C)cc1NC(=O)COC(=O)c1ccc2c(c1)OCO2,i,-12%,-3%,i
CC(=O)c1cccc(-c2ccnc3c2CC(C(=O)Nc2ccc(C(C)C)cc2)O3)c1 (stereo unspecified),?,11%,20µM*,i
CSc1nccc(N2CCN(c3ccc(F)cc3)CC2)n1,i,6%,-8%[0.397 µM],i
Fc1ccc2cnc(-c3ccccc3)c(-c3ccc(C(F)(F)F)cc3)c2c1,i,-15%,48%,i
COc1ccc(NS(=O)(=O)c2ccc(-c3coc(C)n3)cc2)cc1OC,i,5%,4%,i
N/C(=N\OC(=O)c1ccccc1Cl)c1ccc(Cl)cc1,i,-65%,?,i
Cc1ccc(-c2nc(-c3cccnc3)sc2CC(=O)O)cc1,i,6%,10%,i
COC(=O)CC1(c2ccccc2)C(=O)c2ccccc2C1=O,i,6%,-13%,i
O=[N+]([O-])c1nn(-c2ccccc2)n(O)c1=NCc1ccc2c(c1)OCO2,i,4%,25%,i
CCC(C)Sc1ccc(-c2nc3ccc(C)cn3c2NCc2ccccc2)cc1OC (stereo unspecified),i,-55%,-46%,?
COc1ccc2nc(N3C(=O)CC(C(C)c4ccccc4)C3=O)sc2c1 (stereo unspecified),i,1%,11µM*,nt
COc1cccc(NC(=O)c2csc3c2CCCC3)c1,i,-7%,18µM*,i
S=c1nc(C2CCCCC2)n(-c2ccccc2)[nH]1,13µM*,-4%,3%,i
CC1(C)Cc2ccccc2C(/C(=N\Nc2cccc(Cl)c2)C(N)=O)=N1,i,17%,16µM*,?
Cc1ccc(SC2=C(C(=O)O)CCCC2)cc1,i,24%,10µM*,i
O=C(NCc1noc2ccccc12)N1CCN(c2ccccc2F)CC1,i,nt,?,i
Cc1ccc(CCC(=O)Nc2ccc(Br)cc2)o1,i,-5%,28%,i
